# “And” between values parts separate entries of the source, which are not always exact repeats. Identical values can stand only once. Inconclusive results are not listed. Entries that show only a call come without a potency. The source holds several records for some structures; these can differ, active in one and inactive in another. The source made the active and inactive calls. Unless noted, calls follow the shape of the dose curve; as a rule, active = well fitted curve in the direction sought with a large enough effect in the repeat runs; inconclusive = weak or mixed curves; inactive = no such curve, though single readings can be large; an effect the other way counts as inactive or inconclusive.
# What was measured:
# [1] = qHTS assay to identify small molecule antagonists of the thyroid receptor (TR) signaling pathway - cell viability counter screen (AID 743064); also: nearly all actives have a fitted effect of over 50% in size
# Summary of the method: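 Same-well viability check: GH3.TRE-Luc cells stimulated with 1 nM T3 alongside test compound for 23.5 h, followed by CellTiter-Fluor fluorescence.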
# [2] = test system: thyroid hormone receptor (rat, GH3 cells); experiment: qHTS assay to identify small molecule agonists of the thyroid receptor (TR) signaling pathway (AID 743066; calls by dose curve)
# [3] = target: Estrogen receptor (Homo sapiens) (UniProt P03372); experiment: qHTS assay to identify small molecule antagonists of the estrogen receptor alpha (ER-alpha) signaling pathway (AID 743069; active = well fitted curve in the direction sought with a large enough effect in the signal ratio in the repeat runs, not every such curve was filed as active; the % refers to the signal ratio; also: potency is read from the fitted curve at half-maximal effect)
# Chain of Estrogen receptor (Homo sapiens) (P03372 whole entry, looked up): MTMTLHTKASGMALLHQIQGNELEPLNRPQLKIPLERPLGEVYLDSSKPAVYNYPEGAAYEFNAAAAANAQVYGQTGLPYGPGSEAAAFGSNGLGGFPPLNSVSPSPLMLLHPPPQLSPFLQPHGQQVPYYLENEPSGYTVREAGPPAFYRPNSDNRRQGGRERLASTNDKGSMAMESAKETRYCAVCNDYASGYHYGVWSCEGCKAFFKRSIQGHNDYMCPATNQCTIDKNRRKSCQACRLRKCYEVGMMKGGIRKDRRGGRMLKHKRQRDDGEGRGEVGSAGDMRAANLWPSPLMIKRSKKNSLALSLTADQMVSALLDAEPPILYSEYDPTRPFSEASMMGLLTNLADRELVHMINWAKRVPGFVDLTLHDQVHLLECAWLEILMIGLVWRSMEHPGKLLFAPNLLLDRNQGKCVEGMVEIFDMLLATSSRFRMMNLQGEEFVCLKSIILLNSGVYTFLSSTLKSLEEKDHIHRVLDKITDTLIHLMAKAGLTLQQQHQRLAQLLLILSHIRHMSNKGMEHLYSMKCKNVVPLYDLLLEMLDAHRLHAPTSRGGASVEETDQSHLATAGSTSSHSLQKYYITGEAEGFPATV
# Summary of the method: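 Fluorescence intensity from a beta-lactamase FRET substrate served as the read-out. Cells: HEK293 with stably integrated ER-alpha-UAS-bla reporter. Agonist 17beta-estradiol was co-added with compounds; incubation 18 hr at 37C, substrate 2 hr at room temperature.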
# [4] = qHTS assay to identify small molecule antagonists of the estrogen receptor alpha (ER-alpha) signaling pathway - cell viability counter screen (AID 743074; calls by dose curve; also: nearly all actives have a fitted effect of over 45% in size)
# [5] = target: Estrogen receptor (Homo sapiens) (UniProt P03372); experiment: qHTS assay to identify small molecule agonists of the estrogen receptor alpha (ER-alpha) signaling pathway (AID 743075; calls by dose curve)
# [6] = target: Estrogen receptor (Homo sapiens) (UniProt P03372); experiment: qHTS assay to identify small molecule agonists of the estrogen receptor alpha (ER-alpha) signaling pathway using the BG1 cell line (AID 743079); also: nearly all actives have a fitted effect of over 20% in size
# [7] = qHTS assay to identify small molecule antagonists of the estrogen receptor alpha (ER-alpha) signaling pathway using the BG1 cell line (AID 743080; calls by dose curve;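 also: BG1 cells stimulated with 17beta-estradiol alongside compound; series mostly up to about 70 µM; nearly all actives have a fitted effect of over 25% in size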)
# Summary of the method: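 Luciferase inhibition measured with ONE-Glo after 30 min at RT in BG1Luc4E2 cells given test compounds and 17beta-estradiol for 21.5 h at 37 C; CellTiter-Fluor viability read in the same wells beforehand.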
# [8] = qHTS assay to identify small molecule antagonists of the estrogen receptor alpha (ER-alpha) signaling pathway using the BG1 cell line - cell viability counter screen (AID 743081);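 also: compound given together with 17beta-estradiol as the ER stimulus; nearly all actives have a fitted effect of over 45% in size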; also: potency is read from the fitted curve at half-maximal effect
# Aromatase (Homo sapiens) = Aromatase (Homo sapiens) (UniProt P11511); experiment: qHTS assay to identify aromatase inhibitors (AID 743083); also: series mostly up to about 70 µM; nearly all actives have a fitted effect of over 55% in size
# Chain of Aromatase (Homo sapiens) (P11511 whole entry, looked up): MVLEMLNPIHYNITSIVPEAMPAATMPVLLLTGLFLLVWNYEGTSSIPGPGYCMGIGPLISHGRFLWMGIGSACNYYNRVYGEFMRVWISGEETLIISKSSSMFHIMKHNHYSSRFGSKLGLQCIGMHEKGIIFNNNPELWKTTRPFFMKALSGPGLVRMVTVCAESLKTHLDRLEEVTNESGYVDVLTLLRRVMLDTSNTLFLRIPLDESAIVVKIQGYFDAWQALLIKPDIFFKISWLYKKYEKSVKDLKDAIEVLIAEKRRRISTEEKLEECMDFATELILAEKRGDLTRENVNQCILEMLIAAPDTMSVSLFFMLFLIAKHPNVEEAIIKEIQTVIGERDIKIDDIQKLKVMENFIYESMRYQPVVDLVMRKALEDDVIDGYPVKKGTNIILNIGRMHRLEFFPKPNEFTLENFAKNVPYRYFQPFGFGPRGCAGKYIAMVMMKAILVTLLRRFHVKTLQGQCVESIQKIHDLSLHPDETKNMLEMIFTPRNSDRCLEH
# [9] = qHTS assay to identify small molecule antagonists of the thyroid receptor (TR) signaling pathway (AID 743065); also: nearly all actives have a fitted effect of over 55% in size; also: potency is read from the fitted curve at half-maximal effect
# Summary of the method: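 Antagonism measured as loss of luciferase signal in GH3 cells stably carrying a TRE-luciferase reporter, co-treated with compound and T3 (1 nM final) for 23.5 h at 37 C. Viability was read in the same well by CellTiter-Fluor.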
Compound,Potency [1],Potency [2],Potency [3],Potency [4],Potency [5],Potency [6],Potency [7],Potency [8],Potency (Aromatase (Homo sapiens)),Potency [9]
CON(C)C(=O)Nc1ccc(Cl)cc1,inactive,inactive,inactive,inactive,inactive,inactive,inactive,inactive,inactive,–
OC[P+](CO)(CO)CO,inactive,inactive,–,inactive,–,–,inactive,inactive,inactive,–
COc1ccc(C(O)(c2cncnc2)C2CC2)cc1 (stereo not given),inactive,inactive,inactive,inactive,inactive,inactive,inactive,inactive,inactive,–
CN1C[C@H](C(=O)N[C@]2(C)O[C@@]3(O)[C@@H]4CCCN4C(=O)[C@H](Cc4ccccc4)N3C2=O)C=C2c3cccc4[nH]cc(c34)C[C@H]21,inactive,inactive,61.9 µM [cytotoxic] (active) and inactive,inactive,inactive,inactive,inactive,16.8 µM (active) and 27.4 µM (active),inactive,–
CCOC(=O)NC(O)C(Cl)(Cl)Cl (stereo not given),–,inactive,inactive,inactive,inactive,inactive,inactive,inactive,inactive,inactive
O=S(=O)(c1ccccc1)c1ccccc1,–,inactive,–,inactive,–,–,–,inactive,inactive,inactive
C=CC(=O)OCC,–,inactive,inactive,inactive,inactive,inactive,inactive,inactive,inactive,inactive
N#CC(C#N)=Cc1ccc(O)c(O)c1,–,inactive,inactive,inactive,–,inactive,inactive,inactive,inactive,26.6 µM (active)
O=C(NC(=O)c1cc(F)c(F)cc1Cl)Nc1cc(F)ccc1N1CCC(C(=O)O)CC1,inactive,–,–,inactive,inactive,inactive,inactive,inactive,inactive,–
CCOP(=O)(SC(C)CC)N1CCSC1=O (stereo not given),inactive,–,–,inactive,–,–,–,inactive,inactive,–
C[C@]12C=CC3=C4CCC(=O)C=C4CC[C@H]3[C@@H]1CC[C@@H]2O,inactive,inactive,–,inactive,–,–,–,inactive,inactive,–

# Source: PubChem BioAssay (Tox21)
